Test results published in the supplement of paper PMC10849652.
Targets with a hit are over-represented here; the source holds about 7,900 in all. About 0.6% of all pairs of compound and target were hits. A number with no mark means an inactive call.

Columns and labels:
Test in all cases: log2 fold change, soluble protein after heating vs DMSO (PISA); higher = thermal stabilisation; K562 cells, 10 uM, 30 min; active = over 0.2 and 3.5 SD of the protein, either way, in both replicates (recomputed)
IRAK-1-4 Inhibitor I = compound: C1COCCN1CCN2C3=CC=CC=C3N=C2NC(=O)C4=CC(=CC=C4)[N+](=O)[O-] [IRAK-1-4 Inhibitor I]
In short: (§1)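 K562 cells at 2×10^6 cells/mL were given 10 μM compound for 30 min. Aliquots then went through 3 min of heating across 48°C-58°C, were pooled, and were extracted in PBS with 0.5% NP-40 at 4°C, and the supernatant after 21,000xg for 90 min was quantified by TMTpro 16plex LC-MS/MS with channel sums equalised. Thermal stability relative to control samples, from duplicates, is given as log2 fold change.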

ibrutinib = compound: C=CC(=O)N1CCC[C@@H](n2nc(-c3ccc(Oc4ccccc4)cc3)c3c(N)ncnc32)C1 [ibrutinib]
In short: as §1

[1] = compound: CC(=O)c1cnc2ccc(-c3cc(Cl)c(O)c(Cl)c3)nc2c1N[C@H]1CC[C@H](CN(C)C)CC1
In short: as §1

ralimetinib = compound: CC(C)(C)Cn1c(N)nc2ccc(-c3[nH]c(C(C)(C)C)nc3-c3ccc(F)cc3)nc21 [ralimetinib]
In short: as §1

[2] = compound: CC(C)(O)CC(=O)NCCn1ccc2ncnc(Nc3ccc(Oc4cccc(C(F)(F)F)c4)c(Cl)c3)c21
In short: as §1

[3] = compound: CC(C)C1=C2N=C(C=C(N2N=C1)NCC3=CC=CC=C3)NCCCCCCN
In short: as §1

[4] = compound: CC(C)C[C@@H](C=O)NC(=O)[C@H](CC(C)C)NC(=O)[C@H](CC(C)C)NC(=O)OCc1ccccc1
In short: as §1

pinometostat = compound: CC(C)N(C[C@H]1O[C@@H](n2cnc3c(N)ncnc32)[C@H](O)[C@@H]1O)[C@H]1C[C@@H](CCc2nc3cc(C(C)(C)C)ccc3[nH]2)C1 [pinometostat]
In short: as §1

[5] = compound: CC1=C(C(CC(=O)N1)C2=CC=C(C=C2)C(F)(F)F)C(=O)NC3=C(C=C4C(=C3)C=NN4)F
In short: as §1

[6] = compound: CC1=C(C2=C(C=C1)C(=O)C3=CC=CC=C3N2CCCN)C
In short: as §1

[7] = compound: CC1=C(C=C(C=C1)NC(=O)C2=CC(=CC=C2)C(C)(C)C#N)NC3=CC4=C(C=C3)N=CN(C4=O)C
In short: as §1

[8] = compound: CC1=C(C=C(C=C1)NC(=O)C2=CC(=CC=C2)N(C)C)NC(=O)C3=CC=C(C=C3)O
In short: as §1

[9] = compound: CC1=CC=C(C=C1)SC2=C3C=C(SC3=CN=C2)C(=O)N
In short: as §1

[10] = compound: CC1=NC(=CC=C1)C2=C(N=C(N2)C(C)(C)C)C3=CC4=NC=CN=C4C=C3
In short: as §1

Nexturastat A = compound: CCCCN(Cc1ccc(C(=O)NO)cc1)C(=O)Nc1ccccc1 [Nexturastat A]
In short: as §1

vemurafenib = compound: CCCS(=O)(=O)Nc1ccc(F)c(C(=O)c2c[nH]c3ncc(-c4ccc(Cl)cc4)cc23)c1F [vemurafenib]
In short: as §1

[11] = compound: CCCS(=O)(=O)Nc1ccc(F)c(C(=O)c2c[nH]c3ncc(Cl)cc23)c1F
In short: as §1

[12] = compound: CCCc1cc(C)[nH]c(=O)c1CNC(=O)c1cc(-c2ccnc(N3CCN(C)CC3)c2)cc2c1cnn2C(C)C
In short: as §1

givinostat = compound: CCN(CC)Cc1ccc2cc(COC(=O)Nc3ccc(C(=O)NO)cc3)ccc2c1 [givinostat]
In short: as §1

barasertib = compound: CCN(CCCOc1ccc2c(Nc3cc(CC(=O)Nc4cccc(F)c4)[nH]n3)ncnc2c1)CCOP(=O)(O)O [barasertib]
In short: as §1

UniProt P51151, sequence (P51151 whole entry, looked up): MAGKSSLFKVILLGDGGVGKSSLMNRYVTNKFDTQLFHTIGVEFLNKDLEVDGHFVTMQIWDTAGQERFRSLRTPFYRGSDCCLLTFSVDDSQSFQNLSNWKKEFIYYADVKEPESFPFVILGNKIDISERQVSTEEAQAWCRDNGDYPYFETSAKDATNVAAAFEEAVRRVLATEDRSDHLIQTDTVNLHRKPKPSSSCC
UniProt O95470, sequence (O95470 whole entry, looked up): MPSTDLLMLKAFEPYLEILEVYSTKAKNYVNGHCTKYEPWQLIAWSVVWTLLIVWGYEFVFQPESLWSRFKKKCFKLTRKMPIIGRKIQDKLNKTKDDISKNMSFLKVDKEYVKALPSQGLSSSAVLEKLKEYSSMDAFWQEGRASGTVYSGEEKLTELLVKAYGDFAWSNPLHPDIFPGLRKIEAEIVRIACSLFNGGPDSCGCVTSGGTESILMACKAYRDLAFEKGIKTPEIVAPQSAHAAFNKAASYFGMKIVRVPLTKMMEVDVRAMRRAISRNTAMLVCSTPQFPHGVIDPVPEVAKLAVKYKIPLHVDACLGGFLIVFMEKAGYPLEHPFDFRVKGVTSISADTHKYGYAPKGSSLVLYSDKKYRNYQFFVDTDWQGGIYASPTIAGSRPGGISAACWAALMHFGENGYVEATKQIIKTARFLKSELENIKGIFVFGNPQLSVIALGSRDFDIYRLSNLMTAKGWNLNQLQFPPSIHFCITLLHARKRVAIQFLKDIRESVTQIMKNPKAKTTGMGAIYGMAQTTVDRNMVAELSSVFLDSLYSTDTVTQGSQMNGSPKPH
UniProt Q8NBN7, sequence (Q8NBN7 whole entry, looked up): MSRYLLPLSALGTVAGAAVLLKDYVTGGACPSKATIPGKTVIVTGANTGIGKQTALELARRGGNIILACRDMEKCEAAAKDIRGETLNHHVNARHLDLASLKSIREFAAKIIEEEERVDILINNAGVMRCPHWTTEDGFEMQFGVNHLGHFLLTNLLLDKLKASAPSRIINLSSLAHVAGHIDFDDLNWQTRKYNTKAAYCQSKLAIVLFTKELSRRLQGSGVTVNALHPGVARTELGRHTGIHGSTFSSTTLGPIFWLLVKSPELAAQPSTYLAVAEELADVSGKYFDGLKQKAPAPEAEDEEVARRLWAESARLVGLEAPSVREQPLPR
UniProt Q9NTZ6, sequence (Q9NTZ6 whole entry, looked up): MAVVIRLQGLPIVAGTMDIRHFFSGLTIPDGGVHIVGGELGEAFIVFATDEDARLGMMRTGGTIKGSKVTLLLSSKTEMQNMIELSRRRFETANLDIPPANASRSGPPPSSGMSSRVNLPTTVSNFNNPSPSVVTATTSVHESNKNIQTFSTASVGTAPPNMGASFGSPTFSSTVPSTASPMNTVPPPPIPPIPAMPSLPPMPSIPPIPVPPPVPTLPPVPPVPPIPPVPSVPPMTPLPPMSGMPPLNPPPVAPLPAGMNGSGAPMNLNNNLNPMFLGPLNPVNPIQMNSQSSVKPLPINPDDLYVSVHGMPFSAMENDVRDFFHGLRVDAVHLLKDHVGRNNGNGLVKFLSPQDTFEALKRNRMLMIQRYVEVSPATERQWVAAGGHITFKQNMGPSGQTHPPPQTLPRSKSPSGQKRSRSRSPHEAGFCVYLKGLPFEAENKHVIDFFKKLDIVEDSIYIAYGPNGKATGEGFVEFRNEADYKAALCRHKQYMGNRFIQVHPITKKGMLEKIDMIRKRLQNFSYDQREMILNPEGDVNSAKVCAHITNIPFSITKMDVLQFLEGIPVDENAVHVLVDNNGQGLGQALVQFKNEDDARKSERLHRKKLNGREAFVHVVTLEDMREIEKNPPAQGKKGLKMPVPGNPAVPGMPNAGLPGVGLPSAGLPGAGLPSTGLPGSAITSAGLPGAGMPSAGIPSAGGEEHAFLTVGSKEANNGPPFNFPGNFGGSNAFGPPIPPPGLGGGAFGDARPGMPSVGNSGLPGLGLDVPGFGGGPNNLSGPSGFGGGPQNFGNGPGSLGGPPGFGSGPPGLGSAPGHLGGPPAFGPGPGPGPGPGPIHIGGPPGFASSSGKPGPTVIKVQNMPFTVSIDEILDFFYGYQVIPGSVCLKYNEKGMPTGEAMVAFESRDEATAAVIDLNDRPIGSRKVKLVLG
UniProt Q6NT16, sequence (Q6NT16 whole entry, looked up): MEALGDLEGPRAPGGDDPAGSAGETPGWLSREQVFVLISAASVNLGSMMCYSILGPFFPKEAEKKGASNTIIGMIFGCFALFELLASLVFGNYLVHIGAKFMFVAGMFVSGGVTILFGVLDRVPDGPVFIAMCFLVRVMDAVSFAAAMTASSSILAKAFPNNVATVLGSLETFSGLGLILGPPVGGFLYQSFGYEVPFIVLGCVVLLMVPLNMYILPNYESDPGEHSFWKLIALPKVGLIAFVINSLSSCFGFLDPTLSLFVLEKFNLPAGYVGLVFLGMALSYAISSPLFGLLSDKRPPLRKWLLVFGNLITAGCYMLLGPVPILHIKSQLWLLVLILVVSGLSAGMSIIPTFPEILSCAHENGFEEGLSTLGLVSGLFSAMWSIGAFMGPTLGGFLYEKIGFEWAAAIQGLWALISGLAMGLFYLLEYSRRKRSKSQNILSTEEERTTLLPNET
UniProt Q13546, sequence (Q13546 whole entry, looked up): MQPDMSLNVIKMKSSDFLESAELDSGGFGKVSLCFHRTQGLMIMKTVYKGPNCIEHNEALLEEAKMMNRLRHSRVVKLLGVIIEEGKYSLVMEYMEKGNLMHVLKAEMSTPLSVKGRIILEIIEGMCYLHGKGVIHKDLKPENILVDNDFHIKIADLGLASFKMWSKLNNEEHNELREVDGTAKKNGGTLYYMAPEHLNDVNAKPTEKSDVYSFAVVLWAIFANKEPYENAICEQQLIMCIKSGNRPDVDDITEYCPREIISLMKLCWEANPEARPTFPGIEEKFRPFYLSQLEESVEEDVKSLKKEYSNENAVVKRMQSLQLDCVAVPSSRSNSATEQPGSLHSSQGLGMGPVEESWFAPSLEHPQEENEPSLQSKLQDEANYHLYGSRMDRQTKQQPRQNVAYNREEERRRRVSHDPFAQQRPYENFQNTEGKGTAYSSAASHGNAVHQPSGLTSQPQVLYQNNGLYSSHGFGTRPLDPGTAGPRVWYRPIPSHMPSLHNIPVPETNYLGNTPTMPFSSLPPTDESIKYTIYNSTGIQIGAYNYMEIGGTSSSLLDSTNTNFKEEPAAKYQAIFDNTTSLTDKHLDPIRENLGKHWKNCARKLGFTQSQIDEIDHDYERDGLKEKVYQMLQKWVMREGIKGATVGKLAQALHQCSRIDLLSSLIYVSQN
UniProt Q15287, sequence (Q15287 whole entry, looked up): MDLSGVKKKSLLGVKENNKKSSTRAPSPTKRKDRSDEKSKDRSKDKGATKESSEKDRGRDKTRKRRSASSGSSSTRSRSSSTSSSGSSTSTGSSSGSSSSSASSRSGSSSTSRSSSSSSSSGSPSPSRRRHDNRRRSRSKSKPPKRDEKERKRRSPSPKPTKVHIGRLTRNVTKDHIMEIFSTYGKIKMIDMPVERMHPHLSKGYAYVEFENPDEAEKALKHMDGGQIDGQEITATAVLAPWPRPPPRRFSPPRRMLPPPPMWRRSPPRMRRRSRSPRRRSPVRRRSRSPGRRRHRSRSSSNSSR
UniProt O43818, sequence (O43818 whole entry, looked up): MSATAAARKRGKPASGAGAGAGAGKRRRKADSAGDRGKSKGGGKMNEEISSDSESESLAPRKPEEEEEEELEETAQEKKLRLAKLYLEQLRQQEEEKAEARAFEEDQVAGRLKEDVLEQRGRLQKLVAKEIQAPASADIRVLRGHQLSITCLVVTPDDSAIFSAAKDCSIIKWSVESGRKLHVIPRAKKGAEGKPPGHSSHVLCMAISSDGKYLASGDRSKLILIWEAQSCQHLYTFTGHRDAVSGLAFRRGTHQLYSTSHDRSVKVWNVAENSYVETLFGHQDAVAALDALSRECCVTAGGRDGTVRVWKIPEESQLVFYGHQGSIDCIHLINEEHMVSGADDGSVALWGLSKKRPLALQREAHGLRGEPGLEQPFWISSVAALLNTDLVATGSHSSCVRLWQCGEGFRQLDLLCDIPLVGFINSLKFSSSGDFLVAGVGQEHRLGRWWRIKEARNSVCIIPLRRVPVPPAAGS
UniProt Q86TU7, sequence (Q86TU7 whole entry, looked up): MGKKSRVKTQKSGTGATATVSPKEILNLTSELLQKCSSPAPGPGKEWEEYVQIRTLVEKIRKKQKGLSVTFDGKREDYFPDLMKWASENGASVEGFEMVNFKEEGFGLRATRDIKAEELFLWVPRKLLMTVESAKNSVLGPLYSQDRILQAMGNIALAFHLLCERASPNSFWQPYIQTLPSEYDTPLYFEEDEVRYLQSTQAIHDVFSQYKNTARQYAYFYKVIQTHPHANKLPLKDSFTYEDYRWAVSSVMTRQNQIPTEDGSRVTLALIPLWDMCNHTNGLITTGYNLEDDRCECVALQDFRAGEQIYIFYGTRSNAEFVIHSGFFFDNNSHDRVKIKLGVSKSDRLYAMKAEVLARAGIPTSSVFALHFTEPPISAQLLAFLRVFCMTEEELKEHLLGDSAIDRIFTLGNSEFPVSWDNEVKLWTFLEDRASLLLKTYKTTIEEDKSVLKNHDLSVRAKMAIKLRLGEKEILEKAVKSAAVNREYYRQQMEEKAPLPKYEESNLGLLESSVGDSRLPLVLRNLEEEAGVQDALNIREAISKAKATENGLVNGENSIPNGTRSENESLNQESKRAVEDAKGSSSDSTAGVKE
UniProt Q9BWF3, sequence (Q9BWF3 whole entry, looked up): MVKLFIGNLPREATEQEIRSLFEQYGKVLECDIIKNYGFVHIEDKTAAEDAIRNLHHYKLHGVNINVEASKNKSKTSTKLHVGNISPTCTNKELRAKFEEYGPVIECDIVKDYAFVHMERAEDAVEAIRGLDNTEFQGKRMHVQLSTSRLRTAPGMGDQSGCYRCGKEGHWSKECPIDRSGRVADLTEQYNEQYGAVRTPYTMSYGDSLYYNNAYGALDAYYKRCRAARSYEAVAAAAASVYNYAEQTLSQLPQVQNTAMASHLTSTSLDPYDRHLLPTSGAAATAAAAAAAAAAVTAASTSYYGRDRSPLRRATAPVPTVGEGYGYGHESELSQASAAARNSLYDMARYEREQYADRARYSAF

Target | log2 fold change (IRAK-1-4 Inhibitor I) | log2 fold change (ibrutinib) | log2 fold change [1] | log2 fold change (ralimetinib) | log2 fold change [2] | log2 fold change [3] | log2 fold change [4] | log2 fold change (pinometostat) | log2 fold change [5] | log2 fold change [6] | log2 fold change [7] | log2 fold change [8] | log2 fold change [9] | log2 fold change [10] | log2 fold change (Nexturastat A) | log2 fold change (vemurafenib) | log2 fold change [11] | log2 fold change [12] | log2 fold change (givinostat) | log2 fold change (barasertib)
RBM12 (UniProt Q9NTZ6) | -0.042 | -0.018 | -0.135 | -0.037 | -0.145 | -0.237 | 0.009 | -0.043 | 0.012 | -0.007 | 0.016 | -0.101 | 0.057 | 0.116 | -0.085 | 0.058 | 0.136 | 0.008 | 0.062 | 0.122
RRP9 (UniProt O43818) | -0.043 | 0.017 | -0.062 | 0.014 | 0.133 | -0.04 | -0.002 | 0.01 | 0.136 | -0.432 (active) | -0.03 | 0.057 | -0.046 | -0.081 | 0.095 | -0.026 | -0.074 | 0.009 | 0.047 | -0.084
SDHAF2 (UniProt Q9NX18) | 0.013 | -0.004 | 0.124 | -0.044 | -0.011 | -0.042 | 0.084 | -0.014 | 0.015 | -0.01 | -0.047 | 0.026 | 0.079 | 0.019 | 0.076 | 0.028 | -0.024 | -0.06 | 0.036 | 0.005
RAB9A (UniProt P51151) | 0.018 | 0.018 | -0.001 | -0.001 | -0.014 | -0.126 | -0.008 | -0.027 | -0.021 | 0.06 | 0.036 | 0.033 | 0.017 | 0.018 | 0.017 | -0.012 | -0.024 | 0.003 | 0.054 | -0.011
SETD3 (UniProt Q86TU7) | -0.007 | 0.011 | -0.018 | -0.041 | -0.013 | 0.027 | -0.022 | 0.002 | -0.03 | 0.05 | -0.008 | 0.029 | -0.01 | 0.046 | -0.024 | 0.035 | -0.01 | 0.034 | -0.037 | 0.026
RNASET2 (UniProt O00584) | 0.028 | 0.042 | 0 | -0.082 | 0.029 | -0.206 | -0.004 | -0.014 | 0.045 | -0.061 | 0.007 | 0.026 | 0.033 | 0.027 | -0.079 | -0.019 | 0.004 | 0.001 | -0.006 | -0.013
SLC18B1 (UniProt Q6NT16) | 0.135 | 0.042 | 0.016 | -0.044 | -0.023 | -0.356 (active) | -0.05 | 0.02 | 0.05 | -0.036 | -0.016 | -0.194 | -0.07 | -0.111 | 0.034 | 0.069 | 0.005 | -0.044 | -0.02 | 0.084
RIPK1 (UniProt Q13546) | -0.104 | -0.081 | -0.201 | 0.195 | -0.023 | -0.23 | 0.14 | 0.123 | -0.014 | 0.056 | 0.101 | -0.043 | -0.002 | -0.178 | 0.109 | 0.054 | 0.135 | 0.092 | 0.094 | 0.085
RPS18 (UniProt P62269) | -0.099 | 0.053 | 0.052 | 0.055 | 0.06 | -0.043 | 0.054 | 0.149 | 0.063 | -0.531 (active) | -0.014 | 0 | -0.049 | -0.061 | 0.148 | -0.125 | -0.04 | -0.01 | 0.021 | -0.067
RPS21 (UniProt P63220) | -0.004 | -0.035 | 0.055 | -0.014 | 0.069 | 0.056 | 0.075 | -0.022 | 0.014 | -0.02 | -0.007 | 0.01 | -0.042 | -0.007 | -0.033 | -0.077 | -0.072 | -0.038 | -0.015 | -0.016
RDH13 (UniProt Q8NBN7) | 0.012 | 0.03 | -0.054 | -0.031 | -0.061 | -0.184 | -0.029 | -0.057 | -0.051 | 0.111 | 0.011 | -0.082 | 0.045 | 0.078 | -0.046 | 0.044 | 0.019 | -0.01 | -0.002 | 0.033
SGPL1 (UniProt O95470) | -0.05 | -0.018 | -0.045 | 0.159 | 0.017 | 0.06 | 0.002 | 0.1 | -0.025 | 0.146 | -0.036 | -0.056 | 0.014 | -0.054 | 0.031 | 0.033 | -0.036 | 0.074 | -0.035 | 0.051
RBM4 (UniProt Q9BWF3) | -0.038 | -0.023 | -0.083 | 0.099 | 0.019 | -0.136 | 0.074 | 0.076 | 0.007 | -0.027 | -0.041 | -0.033 | -0.061 | -0.034 | 0.081 | 0.01 | 0.052 | 0.003 | 0.071 | 0.018
RPS12 (UniProt P25398) | -0.063 | 0.036 | 0.051 | 0.043 | 0.003 | 0.036 | -0.024 | 0.024 | 0.095 | -0.314 (active) | 0.036 | 0.006 | -0.013 | -0.027 | 0.038 | -0.057 | -0.035 | 0.073 | -0.035 | -0.059
RNPS1 (UniProt Q15287) | -0.159 | -0.031 | -0.317 | 0.128 | -0.039 | -0.126 | 0.066 | 0.08 | -0.032 | -0.746 (active) | -0.043 | 0.015 | 0.017 | 0.031 | 0.245 | -0.001 | -0.033 | -0.024 | 0.071 | 0.015
